This is part of a sample that, as a whole, favours compounds with a hit. Of some 83,000 tested, about 20% had one in any assay.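 How to read the values: 0–100, growth inhibition (40 = 60% inhibited); 0, no net growth; -100 to 0, cell death (-40 = 40% of starting cells died; -100 = all dead).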 Calls of active or inactive are those of the source. The calls were made as follows: active = growth percent below 10; inactive = the rest.
Test system: NCI-H226 lung
Experiment: NCI-60 one-dose screen, 48 h (100 = growth as untreated, 0 = no growth, -100 = all killed)
Conditions: 10 µM unless noted

Row | SMILES | growth
1 | COc1cc(/C=C/C(=O)c2ccc(N3CCN(C)CC3)cc2)ccc1F | 67.3% (inactive)
2 | O=C(Nc1cccc(-c2nc(-c3ccc(NC(=O)c4cccnc4)cc3Cl)no2)c1)Nc1ccc(NC(=O)C2CC2)c(C(F)(F)F)c1 | -55.9% (active)
3 | CCNC(=O)Oc1ccc(/C(=C(/C)c2ccc(Cl)cc2)c2ccc(OCCN3CCCC3)cc2)cc1 | 95.8% (inactive)
4 | CS(=O)c1nccc(-c2c(-c3ccc(F)c(OCc4ccc(F)cc4)c3)nc3sccn23)n1 (stereo not drawn) | 95.3% (inactive)
5 | CN1CCN(c2ccc(NC(=O)Nc3ccc4c(ccn4-c4cccc(C(N)=O)n4)c3)cc2C(F)(F)F)CC1 | 83.6% (inactive)
6 | O=c1oc2ccc(-c3ccc(F)cc3F)cc2c(=O)n1-c1ccc(F)c(F)c1 | 6.65% (active)
7 | N#Cc1c(NC(=O)c2ccc(F)c(Cl)c2)sc2c1CCC(=O)C2 | 18.3% (inactive)
8 | CC(C)SC1=NC(=C(C(=N1)NC2=ClC=CC=C2)C#N)C3=CC=CC=C3 | 69.3% (inactive)
9 | CCOC(=O)c1c(NCC(=O)Nc2cccc(Cl)c2)sc2c1CCCC2 | 69.8% (inactive)
10 | COc1ccc([C@H]2[C@H](O)C(=O)N2c2cc(OC)c(OC)c(OC)c2)cc1 | 19.5% (inactive)
11 | O=c1[nH]c2cc(Cl)ccc2n1C1CCN(c2ccc3nnc(Cl)n3n2)CC1 | 87.4% (inactive)
12 | O=C1[C@@H]2Cc3c([nH]c4ccccc34)[C@H](c3c(Cl)cccc3Cl)N2C(=O)CN1C1CCN(Cc2ccccc2)CC1 | 74.9% (inactive)
13 | CS(=O)(=O)c1ccc2c(c1)c1c(n2Cc2ccc(Cl)cc2)CCCC1 | 80.1% (inactive)
14 | O=C(CCCCCCN1CC(=O)N2[C@@H](c3ccc(Cl)c(F)c3)c3[nH]c4ccccc4c3C[C@H]2C1=O)NO | 101% (inactive)
15 | O=C(c1ccc(O)cc1)[C@@H]1[C@@H]2CCCN2[C@@]2(C(=O)N(C(=O)c3ccc(F)cc3)c3ccccc32)[C@H]1c1ccc(F)cc1 | 94.3% (inactive)
16 | COc1cc(-c2nc(SCc3ccc(C)cc3)[nH]c(=O)c2C#N)ccc1OCc1ccccc1 | 96.2% (inactive)
17 | CN(C)C(=O)c1ccccc1-n1cnc2ccccc2c1=O | 102% (inactive)
18 | CCN1C(=O)N(CC)C2SC(N/N=C/c3ccccc3)=NC21 (stereo not drawn) | 43% (inactive)
19 | CCOC(=O)Nc1ccc(-c2nc(-c3cccc(O)c3)c(-c3ccnc(Br)c3)[nH]2)cc1 | 40.6% (inactive)

Row | SMILES | growth
20 | O=C1c2c(c3c4cc(Br)ccc4[nH]c3c3ccc4ccccc4c23)C(=O)N1CCN1CCCCC1 | 69.2% (inactive)
21 | CN(C)CCn1c2ccc(N)cc2c2nc3ccccc3nc21 | 34.3% (inactive)
22 | COc1ccc(-c2cc(-c3cccc4ccccc34)n3c(n2)nc2ccccc23)cc1 | 49.1% (inactive)
23 | Nc1c(C(=O)c2ccccc2)sc2nc(-c3cnccn3)cc(-c3cccs3)c12 | 95.8% (inactive)
24 | CCOC(=O)c1c(Nc2ccccc2)nn2c(-c3ccc(OC)c(OC)c3)ccnc12 | 54.9% (inactive)
25 | O=C(COc1ccc(C2SCC(=O)N2c2ccccc2)cc1)c1ccccc1 (stereo not drawn) | 90% (inactive)
26 | CCn1c2ccc(/C=N/OCCCN(C)C)cc2c2cc(/C=N/OCCCN(C)C)ccc21 | 79.7% (inactive)
27 | N/C(=N\OC(=O)CSc1nc2ccccc2s1)c1ccc2ccccc2c1 | 99.6% (inactive)
28 | COc1ccc(-c2nc3cc(Cl)c(Cl)cc3n2CC(=O)N=Nc2c(O)[nH]c3ccc(Br)cc23)cc1 | -16.2% (active)
29 | Oc1ccc(-c2nnc(SCc3ccc(O)c4ncccc34)o2)cc1 | 8.78% (active)
30 | CC1=CC(=O)CC(C)(C)[C@@]1(O)/C=C/C(C)=C\C(=O)O | -46.5% (active)
31 | O=C(N/N=C\c1ccc(Cl)cc1)c1ccc2nc(-c3ccc(Br)cc3)[nH]c2c1 | 9.5% (active)
32 | CS(=O)(=O)c1nccc(-c2c(-c3ccc(F)c(OCc4ccccc4)c3)nc3sccn23)n1 | 82.1% (inactive)
33 | C=CCn1c(SCC(=O)Nc2ccc(OC)cc2)nnc1-c1ccc(Cl)cc1 | 88.8% (inactive)
34 | CN1C(=O)N(C)C2Nn3c(s/c(=C\c4ccccn4)c3=O)=NC21 (stereo not drawn) | 103% (inactive)
35 | Oc1ccc(-c2nnc(SCc3ccc(O)c4ncccc34)n2-c2ccccc2)cc1 | 15.4% (inactive)
36 | Fc1ccccc1/C=C(/C1=NCCN1)n1cnc2ccccc21 | 83.2% (inactive)
37 | COc1cnc2c(c1)C(=O)c1c-2n(CCCn2ccnc2)c(=O)c2cc(OC)c(OC)cc12 | 29.7% (inactive)
38 | CC[C@@](C)(NC(=O)C(C)(C)NC(=O)[C@@H](NC(=O)[C@@H]1CCCN1C(=O)C(C)(C)NC(=O)[C@H](CC(C)C)NC(=O)CNC(=O)C(C)(C)NC(=O)[C@@H](NC(=O)C(C)(C)NC(=O)[C@H](CCC(N)=O)NC(=O)[C@H](C)NC(=O)C(C)(C)NC(=O)[C@H](C)NC(=O)C(C)(C)NC(=O)[C@H](C)NC(=O)C(C)(C)NC(C)=O)C(C)C)C(C)C)C(=O)N[C@@H](CCC(N)=O)C(=O)N[C@@H](CCC(N)=O)C(=O)N[C@H](CO)CC1CCCCC1 | 47.8% [5 µM] (inactive)

Reference: PubChem BioAssay (NCI)
